Sampled rows, rich in hits. Any-hit rate of the full collection: about 2.4%.
NTMT1 inhibitor = Primary qHTS for Inhibitors of N-terminal methyltransferase 1 (NTMT1): MTaseGlo Assay. hit rate 2.5% among 59,000. Potency, µM (highest dose often 114 µM), for inactives: at the top dose activity change, negative = inhibition, most hits filed as inhibitors. N-terminal Xaa-Pro-Lys N-methyltransferase 1 (Homo sapiens), Q9BV86. AID 1645870, 2021. NTMT1 MTase-Glo SAH luminescence, purified enzyme;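 also: plate controls were DMSO vehicle for no effect and no enzyme for full effect; nearly all actives have a fitted effect of over 65% in size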
Target sequence (Q9BV86 whole entry, looked up): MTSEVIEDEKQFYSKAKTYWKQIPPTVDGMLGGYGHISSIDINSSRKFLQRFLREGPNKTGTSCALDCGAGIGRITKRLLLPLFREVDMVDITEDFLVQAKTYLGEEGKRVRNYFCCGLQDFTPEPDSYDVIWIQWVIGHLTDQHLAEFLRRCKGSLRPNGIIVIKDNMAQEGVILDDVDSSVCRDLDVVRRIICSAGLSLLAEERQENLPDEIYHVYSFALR
HTT prom inh = Primary qHTS for Identification of Small Molecule Inhibitors of Huntingtin Promoter Activity. hit rate 0.93% among 48,000. HEK293 HTT promoter firefly luciferase reporter, 24 h. Potency, µM (series often up to 57.5 µM), for the others: top-dose activity change, negative = inhibition, actives largely listed as inhibitors. AID 1508623, 2021; also: nearly all actives have a fitted effect of over 50% in size
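Quantitative HTS used concentration series of up to 57.5 uM final on HEK293 luciferase reporter cells, 24 h at 37 degrees C. Readout was Dual-Glo firefly luminescence.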
HTT-AS act = Primary qHTS for Identification of Small Molecule Activators of Huntingtin-Antisense Promoter Activity; HEK293 HTT-AS promoter firefly luciferase reporter, 24 h; response scale: percent change from vehicle, -100% = no light; Potency, µM (highest dose often 57.5 µM), without a hit: top-dose activity change, positive = activation, usual class: activators; hit rate 0.24% among 48,000; AID 1508624, 2021; also: nearly all actives have a fitted effect of over 55% in size
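HEK293 Fluc reporter, 2,500 cells/well, 24 h pre-culture; cpds up to 57.5 uM final, 24 h 37 degrees C; Dual-Glo, 10 min RT; normalized vehicle = 0%, zero RLU = -100%.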
* hit, by the source's call; u = inconclusive; x = no result shown; ! = repeats disagree; [ ] = another dose, or the depositor's remark. Calls follow the shape of the dose curve; as a rule, active = well fitted curve in the direction sought with a large enough effect; inconclusive = small, poorly fitted or top-dose-only effect, or another doubt; inactive = no such curve, though single readings can be large; an effect the other way counts as inactive or inconclusive. Potency is read from the fitted curve at half-maximal effect.

SMILES | NTMT1 inhibitor | HTT prom inh | HTT-AS act
C[C@@H]1CC[C@]2(C)C3(C)CC[C@@]2(OC3=O)[C@@]12C[C@H](c1ccoc1)OC2=O | 3.4%[29.8 µM] | x | x
CC(C)(Sc1ccc(CCN(CCCCC2CCCCC2)C(=O)NC2CCCCC2)cc1)C(=O)O | 31.6µM*! | -2.0% | -2.8%
COC(=O)[C@H](O)[C@H]1C(C)(C)[C@H](OC(C)=O)[C@@]2(O)C(=O)[C@]1(C)C1CC[C@]3(C)C(CC(=O)O[C@H]3c3ccoc3)[C@]13O[C@@H]32 (stereo not given in full) | 8.4%[29.8 µM] | x | x
Cc1ccc(NC(=O)c2ccc(F)c(S(=O)(=O)N3CCc4ccccc4C3)c2)cc1F | 12.4% | u | -27.9%
CCOC(=O)N1CCc2c(sc(NCc3ccc(OC)c(OC)c3OC)c2C(=O)Nc2ccc(OC)cc2OC)C1 | 20.2% | u | -85.8%
NCCS | 31.6µM* | 14.1% | 3.9%
Cc1cnc(-c2ccccc2C(C)C)nc1NCc1ccc(-n2ccnn2)cc1 | 15.5% | x | x
COc1cc(N2CCC(N3CCN(C)CC3)CC2)ccc1Nc1ncc(Cl)c(Nc2ccccc2S(=O)(=O)C(C)C)n1 | 25.1µM*! | u | -43.7%
CC(C)c1ccc(CC(=O)N2CCC[C@@H](c3cccc(OC(C)(C)C(=O)O)c3)C2)cc1 | 3.1%[57.5 µM] | x | x
C[C@@H]1O[C@@H](O[C@H]2[C@H](OC(=O)[C@]34CCC(C)(C)C[C@H]3C3=CCC5[C@@]6(C)C[C@H](O)[C@H](O[C@@H]7O[C@H](CO)[C@@H](O[C@H]8OC[C@](O)(CO)[C@H]8O)[C@H](O)[C@H]7O)[C@@](C)(CO)C6[C@H](O)C[C@@]5(C)[C@]3(C)C[C@H]4O)OC[C@H](O)[C@@H]2O)[C@H](O)[C@H](O)[C@H]1O[C@@H]1OC[C@@H](O)[C@H](O[C@@H]2OC[C@](O)(CO)[C@H]2O)[C@H]1O (stereo not given in full) | -7.6%[6.45 µM] | x | x
CC(=O)Nc1ccc(S(=O)(=O)N2CCC(c3ccncc3)CC2)cc1 | -4.9% | -12.6% | 8.6%
COc1cc2ncnc(Nc3ccc(Oc4ccccc4)cc3)c2cc1OC | 4.9%[57.5 µM] | x | x
COc1ccc(NC(=O)CSc2nc3c(oc4ccccc43)c(=O)n2Cc2ccco2)cc1Cl | -4.9% | u | -45.3%
Fc1ccc(-c2noc3ncnc(NCC4CCN(Cc5ccc(Cl)cc5)CC4)c23)cc1 | -20.9% | -27.7% | -31.3%
COc1ccc(C(=O)Nc2nnc(-c3ccco3)o2)cc1 | 11.9% | x | x
CCOc1ccc(/C=C(\C#N)C(=O)Nc2sc3c(c2C(=O)OC)C(C(=O)OC)CC3)cc1OC (stereo not given) | 10µM* | -16.5% | -20.0%
CC(=O)N1CCN(c2ccc(O)cc2)CC1 | 28.2µM* | 4.5% | -9.0%
Cc1cc(C)c2c(c1)[C@@H](N(Cc1cc(C(F)(F)F)cc(C(F)(F)F)c1)c1nnn(C)n1)CCCN2CC1CCC(C(=O)O)CC1 (stereo not given in full) | 4.6% | x | x
Clc1ccc(C(c2ccc(Cl)cc2)n2cc[n+](CC(OCc3ccc(Cl)cc3Cl)c3ccc(Cl)cc3Cl)c2)cc1 (stereo not given) | 30.4µM* | u | -57.4%
CCOc1ccc(C(=O)Oc2ccc(-c3nc4ccccc4[nH]3)cc2)cc1[N+](=O)[O-] | 2.5% | x | x
O=C(CN1C(=O)N/C(=C\c2cn(-c3cccc(C(=O)O)c3)cn2)C1=O)Nc1ccc(Cl)cc1 | -12.7% | x | x
Cc1cc(C)cc(NC(=O)c2cc(S(=O)(=O)NCCC3=CCCCC3)ccc2F)c1 | -1.0% | -14.3% | -22.0%
COc1ccc(-c2noc(N3CCC(C(=O)N4CCN(c5cccc(C)c5C)CC4)CC3)n2)cc1 | -7.0% | u | -18.1%
Cc1ccc(-n2c(=O)ccc(=O)n2CC(=O)N(C)C(C)c2ccco2)cc1 (stereo not given) | 16.6% | x | x
O=C(O)c1ccc(O)c2ncc(N3CCCN(CCc4cccc5ccccc45)CC3)cc12 | 37.8%[57.5 µM] | x | x
SMILES | NTMT1 inhibitor | HTT prom inh | HTT-AS act
COc1cc(OC)cc(-c2nc3nc(C)c(CCC(=O)Nc4ccc(F)cc4F)c(C)n3n2)c1 | 89.1µM* | -32.1% | -14.3%
CC(C)Nc1nc(Nc2ccccc2)nc(-c2ccccc2)n1 | -1.2%[57.5 µM] | x | x
CCOC(=O)CC(NC(=O)CCc1c(C)nc2c(-c3ccccc3)c(C)nn2c1C)c1ccc(C)cc1 (stereo not given) | -8.3% | u | -45.5%
COc1ccc(-c2noc(N3CCC(C(=O)N4CCN(c5ccccc5OC)CC4)CC3)n2)cc1 | -3.6% | 12.6µM* | -58.4%
Cc1cc(C(=O)N2CCCCc3ccccc32)ccc1CNC(=O)N1CCC[C@H]1C(=O)N(C)C | -1.5%[57.5 µM] | x | x
Cc1ccccc1-n1c([C@H](C)Nc2nc(N)nc3nc[nH]c23)nc2cccc(C)c2c1=O | 12.6%[57.5 µM] | x | x
Cc1cc2n(n1)CCC(=O)N2Cc1ccc(C(=O)Nc2cccc(C(F)(F)F)c2)cc1 | -18.6% | -14.9% | -28.7%
O=C(Cc1ccc(Cl)c(Cl)c1)Nc1ccc(S(=O)(=O)Nc2cccc(C(=O)O)c2)cc1 | -12.6% | x | x
O=C(CSc1nc(-c2ccc(F)cc2)nc2c1Cc1ccccc1O2)Nc1cccc(C(=O)O)c1 | 6.31µM* | -0.9% | -7.0%
CN(c1ccc(F)cc1)S(=O)(=O)N1CCCC(C(=O)NCc2ccccc2Cl)C1 (stereo not given) | 5.0% | u | -27.1%
CNCc1ccccc1 | 56.2µM* | 8.7% | -2.8%
O=c1[nH]nc(Sc2ncc([N+](=O)[O-])s2)n1-c1ccc2c(c1)OCCO2 | 4.29µM*! | u | -94.7%
O=[N+]([O-])c1ccccc1S(=O)(=O)N1CCN(S(=O)(=O)c2ccc3c(c2)OCCO3)CC1 | -1.6% | x | x
COc1ccc(CSc2nc3ncc(Br)cc3[nH]2)cc1F | 7.5%[57.5 µM] | x | x
O=C(O)c1ccc(-n2cccc2/C=C2\SC(=O)N(Cc3ccccc3Cl)C2=O)cc1 | 50.1µM* | x | x
COc1ccc(-n2cc(-c3ccccc3)c3c(NCCc4ccc(OC)c(OC)c4)ncnc32)cc1 | -2.0% | u | -45.8%
N#Cc1c(-n2ncnc2-c2ccccc2Cl)sc2c1CCCCC2 | 8.9% | u | -16.9%
O=C(Nc1ccc(Cl)c(Cl)c1)Nc1nc(-c2ccncc2)cs1 | -21.2%[57.5 µM] | x | x
CCO[C@@H]1OC(=O)C[C@@H]1NC(=O)[C@@H]1CCCN2C(=O)CC[C@H](NC(=O)c3nccc4ccccc34)C(=O)N12 | 10.7% | x | x
CN(C)c1ccc(C(=C2C=CC(=[N+](C)C)C=C2)c2ccccc2)cc1 | 22.4µM* | u | -96.0%
COc1cc2ncnc(Nc3ccc(O)cc3)c2cc1OC | -11.1%[57.5 µM] | x | x
C=C1c2cccc(O)c2C(O)=C2C(=O)[C@@]3(O)C(O)=C(C(N)=O)C(=O)[C@@H](N(C)C)[C@@H]3[C@@H](O)[C@H]12 | 12.6µM* | u | -54.1%
COc1ccc2sc(N(Cc3cccnc3)C(=O)c3cccs3)nc2c1 | u | 14.1µM* | -32.5%
O=[S+]([O-])(Nc1ccccc1)c1ccc(NCc2ccc(Cl)cc2O)cc1 | 10.8% | x | x
Cc1ccc(S(=O)(=O)N2CCCc3cc(NS(=O)(=O)c4ccc(F)c(C)c4)ccc32)cc1 | 3.4% | 25.1µM* | -45.2%
O=C(O)c1cccc(-n2cccc2)c1 | 12.9% | x | x
